From PubChem BioAssay AID720579 (National Center for Advancing Translational Sciences (NCATS), 2013)
Screen size: about 310,000 compounds; about 1,900 (0.61%) were called active. Roughly 8% stayed inconclusive and do not appear here. Calls come from the whole dose curve; tested in A549 cells. Many of the other results were omitted from the sample, so actives are more common in it than they were.

Test: qHTS for Stage-Specific Inhibitors of Vaccinia Orthopoxvirus: mCherry Reporter Primary qHTS; note: nearly all actives have a fitted effect of over 35% in size
Details: Vaccinia virus mCherry reporter infection, fluorescence; series mostly up to 36.5 µM; activity change, negative = inhibition: at the top concentration
% is set by controls: 0 for no effect and ±100 for the full control effect; potency is the fitted concentration of half-maximal effect.

Structure (SMILES)	outcome	Potency	activity change, negative = inhibition
Cc1ncc(CO)c(/C=N/NC(=O)c2cccc(S(=O)(=O)N3CCCC3)c2)c1O			-12.6% (inactive)
CCOC(=O)N/N=C/c1cccnc1			-7.27% (inactive)
CCOC(=O)[C@]12CCCC=C1N(CCC1=CCCCC1)C(=O)[C@H](CC(=O)N1CCCCC1)C2			-13.6% (inactive)
C/C=C/C(=O)OCc1csc(CC(=O)Nc2ccccc2C)n1		5.01 µM (active)	
CCCCCNC(=O)C(c1ccc(OC)cc1)n1c(=O)c(-c2ccccc2)nc2ccccc21 (stereo not drawn)	inactive		
COc1ccccc1CNc1nc(Nc2ccccc2Cl)c2sccc2n1			7.85% (inactive)
CC(C)Oc1c(Br)cc(Br)cc1/C=N/NC(N)=S		3.98 µM (active)	
O=C(COc1cc(Cl)c(Cl)cc1Cl)NCCc1ccccn1			-7.58% (inactive)
COc1ccc(-c2cc3nc(NCCOc4ccccc4)ccn3n2)cc1			18.9% (inactive)
O=C1NC(Cc2ccccc2)c2nc3ccc(Br)cc3c(=O)n2-c2cc3ccccc3cc21 (stereo not drawn)	inactive		
COc1cc(CNc2ncnc3c2ncn3[C@H]2CN(Cc3cccs3)C[C@@H](CO)O2)cc(OC)c1OC		inactive	
O=C(C[C@H]1C[C@H](C(=O)N2CCOCC2)[C@@]2(CCC3CCCC3)c3[nH]c4ccc(Cl)cc4c3CCN2C1=O)NCc1ccco1		7.08 µM (active)	
COc1ccc(/C=C/C(=O)c2ccc(NS(=O)(=O)c3ccc(C)cc3)cc2)cc1O		12.6 µM (active)	
Cc1ccc(C(O)c2ncc(-c3ccccc3F)[nH]2)cc1F (stereo not drawn)			5.43% (inactive)
O=[N+]([O-])c1ccc(/C=C/c2ccc3cccnc3c2)cc1			36.9% (inactive)
COc1cc2nc(N3CCCN(C)CC3)nc(NC3CC3)c2cc1OC			-9.78% (inactive)
O=C1N=C(N2CCCC2)S/C1=C\c1cccc(Br)c1			-2.62% (inactive)
Cc1cc2ccccn2c1C(C[N+](=O)[O-])c1c(F)cccc1Cl (stereo not drawn)		10 µM (active)	
Cc1ccc(-c2ccnc(-n3ncc(C(=O)N(C)Cc4cccc5ncccc45)c3C3CC3)n2)o1			-4.61% (inactive)
COc1ccc(-c2ccc(C(=O)NCCN3CCOCC3)c3occc23)c(C)c1			-6.53% (inactive)
CCCCCNC(=O)Cc1ccc(OC)cc1			-17% (inactive)
COc1ccc(NS(=O)(=O)c2ccc(N3CCOCC3)c(NC(=O)c3ccccc3Br)c2)cc1			-12.5% (inactive)
CC(C)Nc1ncnc2c1ncn2[C@H]1CN(Cc2ccncc2)C[C@@H](CO)O1	inactive		
N=C1c2ccccc2-c2ccccc21			-6.02% (inactive)
CCCN(CCC)S(=O)(=O)c1cc2c(cc1Br)CCN2C(=O)CC			-19.1% (inactive)

Structure (SMILES)	outcome	Potency	activity change, negative = inhibition
CN(Cc1ccccc1)c1ccc(/C=C/c2ccnc3ccccc23)cc1			-25.7% (inactive)
CCOC(=O)[C@]12CCCC=C1N(CCC1=CCCCC1)C(=O)[C@H](CC(=O)N1CCSCC1)C2			-9.06% (inactive)
CC(C)C[C@@H]1Cc2[nH][nH]c(=O)c2[C@H](CCc2ccccc2)O1			-12.1% (inactive)
Cc1cccc(Nc2cc(C)nc(-n3nc(C)cc3C)n2)c1			-3.8% [at 7.34 µM] (inactive)
COc1ccc(NS(=O)(=O)c2ccc(NC(=S)NC(=O)/C=C/c3ccc(C)cc3)cc2)nn1			-23.6% (inactive)
OC[C@@H]1CN(Cc2ccc(F)cc2)C[C@H](n2cnc3c(NC4CCCC4)ncnc32)O1			-6.71% (inactive)
C#CCSc1nnc(-c2sc3ccccc3c2Cl)o1		11.2 µM (active)	
Nc1ccc(/C=C/c2ccnc3ccccc23)c([N+](=O)[O-])c1	inactive		
O=C(N/N=C/c1ccccc1O)/C(=C/c1ccccc1)CCO		7.08 µM (active)	
COc1cccc(C(=O)Nc2nc3ccc(S(C)(=O)=O)cc3s2)c1			-13% (inactive)
COC(=O)CC1C(C)(C)C(OC(C)=O)C2CC3=C4CC(=O)OC(c5ccoc5)[C@]4(C)CCC3[C@@]1(C)C2=O (stereo partly drawn)			-21.6% (inactive)
CC(C)(C)Nc1nc(-c2ccccn2)nc2ccccc12			-28.3% (inactive)
c1cncc(CNCCc2c[nH]c3ccccc23)c1			-26.3% (inactive)
O=C(Nc1ccc(NC(=O)c2ccccc2F)cc1)c1ccccc1F			-15% (inactive)
CC(C)Nc1nc(NCCOc2ccccc2Cl)c2sccc2n1			-28.6% (inactive)
COc1ccc2sc(-c3ccc(N(C)C)cc3)c(C#CCO)c2c1		12.6 µM (active)	
CC(C)(C)C1CCC(=O)N2CCC[C@]2(c2ccccc2)C1 (stereo partly drawn)			32.4% (inactive)
CN(C)S(=O)(=O)c1cccc(NC(=O)Cc2ccsc2)c1		12.6 µM (active)	
O=C(c1cnn2c1NC(=C1CC1)C=C2C(F)F)N1CCc2ccccc2C1			-18.9% (inactive)
Cc1c(Cl)c([N+](=O)[O-])nn1Cc1ccc(C(=O)N/N=C\c2cc(Cl)ccc2O)o1		6.31 µM (active)	
Cc1cc2nc(-c3ccc(Cl)cc3)c(Cc3cccc(F)c3)n2c(C)c1Br			24.4% (inactive)
CCc1nc2c(OCc3ccccc3)cccn2c1N(C)C(=O)c1ccco1	inactive		
Cc1cc(-c2ccc(C)c(S(=O)(=O)N3c4ccccc4CC3C)c2)on1 (stereo not drawn)			-11% (inactive)
CC1=C(C(=O)Nc2ccccc2)S(=O)(=O)CCO1		0.891 µM (active)	
COc1cccc(-c2cc(NC(C)=O)c3ncc(-c4cccc(C(C)=O)c4)n3c2)c1			4.33% (inactive)

Structure (SMILES)	outcome	Potency	activity change, negative = inhibition
CC(=O)/C(=N\Nc1ccc(Cl)cc1Cl)Sc1cccc2cccnc12		3.55 µM (active)	
CC1(C)CCSC(/C=C/c2ccccc2)=N1		11.2 µM (active)	
O=C(CSC1=Nc2ccccc2C2=NC(c3ccccc3)C(=O)N12)NCC1CCCO1 (stereo not drawn)			-12.9% (inactive)
COc1ccc2[nH]c3c(C)c4cc[n+](C)cc4c(C)c3c2c1		11.2 µM (active)	
CC(C)C[C@@H](COCc1ccc(Cl)cc1)N1CCN(C(=O)c2ccc(Cl)cc2Cl)CCC1=O			1.65% (inactive)
COc1ccc(C(C)(C)C)cc1NC(=O)CN(C)C1=NS(=O)(=O)c2ccccc21			-6.16% (inactive)
N#Cc1cccc(NC(=O)c2cc(C3CCCCN3C(=O)CCc3ccccc3)on2)c1 (stereo not drawn)			1.36% (inactive)
C/C=C/NNC(=O)Cc1ccc(OC)cc1		11.2 µM (active)	
COC(=O)Cc1ccc(OC2(C)CCN(Cc3ccc4c(c3)OCCO4)C2)cc1 (stereo not drawn)	inactive		
CCOC(=O)c1c(NC(=S)SC)sc(C(=O)N2CCc3ccccc3C2)c1C			-10.4% (inactive)
Cc1sc(NC(=O)C2=COCCO2)c(C#N)c1C			-10.3% (inactive)
CCN1CCN(c2ccc(/C=C/c3ccnc4ccccc34)cc2)CC1	inactive		
CC(=O)Nc1cccc(-c2cc(NC(C)=O)c3ncc(-c4ccccc4)n3c2)c1			12% (inactive)
COc1ccc(NC(=O)c2cnc(NS(=O)(=O)c3ccccc3)nc2)cc1			-2.69% (inactive)
CC(=O)c1cccc(-c2cnc3c(NC=O)cc(-c4ccccc4Oc4ccccc4)cn23)c1			-26.7% (inactive)
C#CCNc1ccc(C(=O)OCC)cc1	inactive		
CC(=O)N1CCc2c(sc(NC(=O)CCS(=O)(=O)c3ccccc3)c2C#N)C1		12.6 µM (active)	
COc1ccc(C(O)c2nc(-c3ccc4c(c3)OCO4)cs2)cc1 (stereo not drawn)			23% (inactive)
CCC(CC)C(C(=O)NC1CCCC1)N1CCN(c2cc(C)nc3ccccc23)CC1 (stereo not drawn)			19.7% (inactive)
CCOc1ccc(-n2c(O)c(/C=N/Nc3nc(C)cc(C)n3)c3ccccc3c2=O)cc1			3.78% (inactive)
COc1ccc(OCC(O)CNCCNc2nccc(C(F)(F)F)n2)cc1 (stereo not drawn)			-2.52% (inactive)
CC(C)=CCc1c(O)c(CC=C(C)C)c2occ(-c3ccc(O)cc3)c(=O)c2c1O			-20.4% (inactive)
CCOC(=O)c1ccn(S(=O)(=O)c2ccc(C)cc2)c1-c1ccccc1			6.9% (inactive)
CCOC(=O)[C@]12CCCC=C1N(Cc1ccc(Cl)cc1Cl)C(=O)[C@H](CC(=O)N1CCCCC1)C2	inactive		
CN(C(=N)N)c1ccc(/C=C2\C=Cc3ccccc32)cc1			-25.5% (inactive)

Structure (SMILES)	outcome	Potency	activity change, negative = inhibition
CC1C(C)N(C(=O)CCl)c2ccccc2N1C(=O)CCl (stereo not drawn)		8.91 µM (active)	
CCOc1ccc(C(NC(=O)c2cc(OC)c(OC)c(OC)c2)c2cc(Cl)c3cccnc3c2O)cc1 (stereo not drawn)		10 µM (active)	
CC1(C(=O)NCC2CCOCC2)Cc2c(-c3cccc(C(N)=O)c3)ccnc2O1 (stereo not drawn)			5.59% (inactive)
CCC(c1nnnn1-c1ccc2c(c1)OCCO2)N1CCN(c2ccc(C(F)(F)F)cn2)CC1 (stereo not drawn)			-14.7% (inactive)
COc1ccc(-c2cc(C(=O)N/N=C/c3cccnc3)c3ccccc3n2)c(OC)c1			-10.7% (inactive)
CC1=C(C(=O)N(C(C)C)C(C)C)CC(CC(=O)NCC2CCCCC2)C(=O)N1Cc1ccccc1 (stereo not drawn)			8.68% (inactive)
C(=Nc1ccc(/C=C/c2ccnc3ccccc23)cc1)c1cc2c3c(c1)CCCN3CCC2			12% (inactive)
COc1ccc(-c2nnc(SCc3cccnc3)o2)cc1			-12.4% (inactive)
COc1cccc(-c2nc(Nc3ccncc3)c3ccccc3n2)c1			11.8% (inactive)
COc1cccc(NC(=O)Nc2ccc(F)cc2)c1			-29.6% (inactive)
COc1ccc(-c2ccc(C(=O)NC(C)C)c3occc23)c(C)c1			16.1% (inactive)
Cc1nc2ccccc2cc1C(=O)N/N=C/c1ccc([N+](=O)[O-])cc1			-9.06% (inactive)
CCOc1ccc(/C=N\NC(=O)c2c(C)nc3cc(C)ccn23)cc1			-22.5% (inactive)
CCc1cc(C(=O)N(CC)CC(=O)Nc2c(F)cccc2F)sc1C	inactive		
CC(C)C1N=C2c3ccccc3N=C(SCC(=O)c3ccc(O)c(O)c3)N2C1=O (stereo not drawn)		11.2 µM (active)	
Cc1[nH]c2ccccc2c1C(=O)c1cc([C@H](NC(=O)OC(C)(C)C)C(C)C)sc1N			-10.6% (inactive)
CCCCCCCNc1ccc(/C=C/c2ccnc3ccccc23)cc1			33.6% (inactive)
CCCCOCCCNC(=O)C[C@@H]1C[C@@]2(C(=O)OCC)CCCC=C2N(CCC2=CCCCC2)C1=O			-27.4% (inactive)
O=C(CCCN1C(=O)/C(=C/c2ccco2)SC1=S)Nc1ccccc1	inactive		
COc1ccc2sc(-c3ccc(N(C)C)cc3)c(-c3ccc4cc[nH]c4c3)c2c1			-13.9% (inactive)
CCN(CC)c1ccc(/C=N/Nc2nc(C)cc(C)n2)c(O)c1		2.51 µM (active)	
CC(=O)N1CCc2c(sc(NC(=O)CCS(=O)(=O)c3ccc(C)cc3)c2C(N)=O)C1			-21.1% (inactive)
CCc1ccc2c(c1)NC(=O)C2(C)Cc1ccc(OC(F)(F)F)cc1 (stereo not drawn)			9.47% (inactive)
